Source: PubChem BioAssay (NCATS)
Inconclusive results are not listed. The source made the active and inactive calls. The call rests on the fitted dose curve; in most records, active means well fitted inhibition curve with a large enough effect; inconclusive means small, poorly fitted or top-dose-only effect; inactive means flat fitted curve, though single readings scatter.

Key:
Test in all cases: qHTS profiling for inhibitors of Plasmodium falciparum proliferation (AID 504749); further: nearly all actives have a fitted effect of over 60% in size
Conditions in all cases: P. falciparum in erythrocytes, SYBR Green DNA, 72 h; series mostly up to 12.8 µM
CP256 = system: CP256
Summary of the method: (§1)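 Three-day growth assay of blood-stage parasites in erythrocytes (0.3% parasitemia, 2.5% hematocrit) at 37 C, 5% CO2, quantified by SYBR Green DNA staining after overnight detergent lysis.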

CP260 = system: CP260
Summary of the method: as §1

CP262 = system: CP262
Summary of the method: as §1

CP265 = system: CP265
Summary of the method: as §1

CP266 = system: CP266
Summary of the method: as §1

CP268 = system: CP268
Summary of the method: as §1

CP269 = system: CP269
Summary of the method: as §1

CP286 = system: CP286
Summary of the method: as §1

CP291 = system: CP291
Summary of the method: as §1

CP297 = system: CP297
Summary of the method: as §1

CP305 = system: CP305
Summary of the method: as §1

CP315 = system: CP315
Summary of the method: as §1

CP325 = system: CP325
Summary of the method: as §1

CP329 = system: CP329
Summary of the method: as §1

CP335 = system: CP335
Summary of the method: as §1

DFO2036 = system: DFO2036
Summary of the method: as §1

DIV14 = system: DIV14
Summary of the method: as §1

DIV17 = system: DIV17
Summary of the method: as §1

DIV30 = system: DIV30
Summary of the method: as §1

Dd2 = system: Dd2
Summary of the method: as §1

ECU = system: ECU
Summary of the method: as §1

FAB9 = system: FAB9
Summary of the method: as §1

GB4 = system: GB4
Summary of the method: as §1

HB3 = system: HB3
Summary of the method: as §1

ICS = system: ICS
Summary of the method: as §1

JCK = system: JCK
Summary of the method: as §1

N140 = system: N140
Summary of the method: as §1

P93_24 = system: P93_24
Summary of the method: as §1

P94_40 = system: P94_40
Summary of the method: as §1

PAD = system: PAD
Summary of the method: as §1

PC15 = system: PC15
Summary of the method: as §1

PC49 = system: PC49
Summary of the method: as §1

SC27B = system: SC27B
Summary of the method: as §1

TAB109 = system: TAB109
Summary of the method: as §1

TAB113 = system: TAB113
Summary of the method: as §1

TAB165 = system: TAB165
Summary of the method: as §1

W2 = system: W2
Summary of the method: as §1

Measured: Potency

NC(=O)c1ccc[n+]([C@@H]2O[C@H](COP(=O)([O-])OP(=O)(O)OC[C@H]3O[C@@H](n4cnc5c(N)ncnc54)[C@@H](O)[C@@H]3O)[C@@H](O)[C@@H]2O)c1
inactive: all assays above
